{
  "source": "paper PMC8384837",
  "about": "“Expanding the binding specificity for RNA recognition by a PUF domain”",
  "data": [
    {"target": "PUM1 PUF domain R3-CRT (Homo sapiens, UniProt Q14671 828-1176, Q939T)", "sequence (Q14671 828-1176 Q939T)": "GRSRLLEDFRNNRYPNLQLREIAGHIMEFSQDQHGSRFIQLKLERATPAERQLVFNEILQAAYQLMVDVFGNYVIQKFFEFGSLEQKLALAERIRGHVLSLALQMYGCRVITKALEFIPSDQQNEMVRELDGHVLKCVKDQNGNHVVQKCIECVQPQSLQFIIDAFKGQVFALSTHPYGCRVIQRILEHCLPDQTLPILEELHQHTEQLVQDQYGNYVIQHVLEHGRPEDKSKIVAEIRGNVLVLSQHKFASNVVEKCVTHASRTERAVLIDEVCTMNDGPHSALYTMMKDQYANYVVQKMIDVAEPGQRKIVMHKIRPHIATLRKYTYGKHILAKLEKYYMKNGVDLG", "test": "yeast three-hybrid, YBZ-1, SC-Leu-His + 0.5 mM 3-AT, 4 days", "details": "tags: N-Gal4 AD-HA kept; label: inside an RPR1-promoter hybrid RNA with tandem MS2 sites; ssRNA", "in_short": "(§1)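 The interaction score is the logarithmic change in variant frequency from input to selection. It uses log2, with a pseudocount of 1 for absent variants, and frequencies came from PCR-amplified, Illumina-sequenced repeat regions. The libraries were Pumilio-1 PUF domains randomized at the three base-contacting residues per repeat, co-expressed with matching RNA elements in strain YBZ-1 (LexA–MS2 coat fusion, HIS3 reporter). Plating lasted four days on SC-Leu (input) or SC-Leu-His + 0.5 mM 3-AT (selection).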", "values": [
      {"sequence": "GGCUAGAACUAGUGGAUCCCCCGGCGCCCGGCGGCUCGAGCCCGGGUAAGUGUAAAUAGUCUGCAUGCCGCCGGGCGCCAUGCCUGCAGGUCGACUCUAGAAAACAUG", "binding signal": "3.85 log2 enrichment (interaction score)"},
      {"sequence": "GGCUAGAACUAGUGGAUCCCCCGGCGCCCGGCGGCUCGAGCCCGGGUAAGUGUAAUUAGUCUGCAUGCCGCCGGGCGCCAUGCCUGCAGGUCGACUCUAGAAAACAUG", "binding signal": "1.12 log2 enrichment (interaction score)"},
      {"sequence": "GGCUAGAACUAGUGGAUCCCCCGGCGCCCGGCGGCUCGAGCCCGGGUAAGUGUAAGUAGUCUGCAUGCCGCCGGGCGCCAUGCCUGCAGGUCGACUCUAGAAAACAUG", "binding signal": "1.54 log2 enrichment (interaction score)"}
    ]},
    {"target": "PUM1 PUF domain R3-GRD (Homo sapiens, UniProt Q14671 828-1176, C935G;Q939D)", "sequence (Q14671 828-1176 C935G/Q939D)": "as the sequence (Q14671 828-1176 Q939T) above, with C108G, T112D counted along it", "test": "yeast three-hybrid, YBZ-1, SC-Leu-His + 0.5 mM 3-AT, 4 days", "details": "tags: N-Gal4 AD-HA kept; label: inside an RPR1-promoter hybrid RNA with tandem MS2 sites; ssRNA", "in_short": "as §1", "values": [
      {"sequence": "GGCUAGAACUAGUGGAUCCCCCGGCGCCCGGCGGCUCGAGCCCGGGUAAGUGUAAAUAGUCUGCAUGCCGCCGGGCGCCAUGCCUGCAGGUCGACUCUAGAAAACAUG", "binding signal": "4.82 log2 enrichment (interaction score)"},
      {"sequence": "GGCUAGAACUAGUGGAUCCCCCGGCGCCCGGCGGCUCGAGCCCGGGUAAGUGUAAUUAGUCUGCAUGCCGCCGGGCGCCAUGCCUGCAGGUCGACUCUAGAAAACAUG", "binding signal": "2.16 log2 enrichment (interaction score)"},
      {"sequence": "GGCUAGAACUAGUGGAUCCCCCGGCGCCCGGCGGCUCGAGCCCGGGUAAGUGUAAGUAGUCUGCAUGCCGCCGGGCGCCAUGCCUGCAGGUCGACUCUAGAAAACAUG", "binding signal": "6.36 log2 enrichment (interaction score)"}
    ]}
  ]
}
